Results filed as inconclusive are left out. A number with no mark means an inactive call. The source made the active and inactive calls. Calls follow the shape of the dose curve; as a rule, active = well fitted inhibition curve with a large enough effect; inconclusive = small, poorly fitted or top-dose-only effect; inactive = flat fitted curve, though single readings scatter. Where a SMILES comes first, the peptide text is derived from it. Bridges are numbered along the chain shown (N, C = ends). [ ]: non-standard residue; d: D form. Orn = NCCC[C@H](N)C(=O)O; Mpa = O=C(O)CCS
% is scaled to controls: 0 for no effect and ±100 for the full control effect; potency is read from the fitted curve at half-maximal effect.

The assay in a line: P-glycoprotein substrates identified in KB-8-5-11 adenocarcinoma cell line, qHTS therapeutic library screen (AID 1346987). Also: nearly all actives have a fitted effect of over 65% in size. Conditions: KB-8-5-11 (P-gp overexpressing) viability, CellTiter-Glo, 72 h; series mostly up to 44.5 µM; activity change, negative = cytotoxicity: at the top concentration. In outline:
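KB-8-5-11: colchicine-selected sub-line of KB-3-1 over-expressing P-gp; assay medium lacked colchicine. 72 h drug exposure at 37 degree C, CellTiter-Glo.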
For `Cc1ccccc1CN1CCn2c1nc1c(c2=O)CN(Cc2ccccc2)CC1`, the “activity change, negative = cytotoxicity” value is -16.3%.

On to `c1ccc(-c2cnn3cc(-c4ccc(OCCN5CCOCC5)cc4)cnc23)cc1`, for which the Potency was 1.64 µM (active).

In the case of `O=C(O)c1cccc(/C=C2/C[C@@H]3[C@@H](/C=C/[C@@H](O)C4CCCCC4)[C@H](O)C[C@@H]3O2)c1`, the “activity change, negative = cytotoxicity” value was -6.44%. Consider `CCN(CC)CCOC(=O)c1ccc(N)cc1Cl`, for which the “activity change, negative = cytotoxicity” value was -1.18%.

With `COc1ccc(CCN(C)CCCOc2nsc(-c3ccccc3)n2)cc1OC`, the “activity change, negative = cytotoxicity” value is -12.1%. Still for that read-out and setting: the figure for `O=C(NC1CCC1)c1ccc(C#Cc2cccc(F)c2)nc1` is -11%. With `OC1C=C2C3CN(Cc4cc5c(cc43)OCO5)C2CC1O` (stereo not given), the Potency was 13 µM (active). With `COCC1=C(C(=O)OC(C)OC(=O)OC(C)C)N2C(=O)[C@@H](NC(=O)/C(=N\OC)c3csc(N)n3)[C@H]2SC1` (stereo not given in full), the Potency entry was “inactive”.

Turning to `COc1cc(C(=O)NCC2(N(C)C)CCCC2)cc(OC)c1OCc1ccccc1`, the “activity change, negative = cytotoxicity” value is -22.3%. For `CCOc1ccc(C[C@H]2NC(=O)CCSSC[C@@H](C(=O)N3CCC[C@H]3C(=O)N[C@@H](CCCN)C(=O)NCC(N)=O)NC(=O)[C@H](CC(N)=O)NC(=O)[C@H]([C@@H](C)O)NC(=O)[C@H]([C@@H](C)CC)NC2=O)cc1` ([Mpa][dY](Et)ITNCP[Orn]G-NH2; disulfide 1-6), the “activity change, negative = cytotoxicity” value was 4.4%. Consider `CNS(=O)(=O)c1ccccc1Nc1nc(Nc2ccc(N3CCN(C)CC3)cc2OC)ncc1Br`, for which the Potency is 2.06 µM (active). Take `CCOc1ccc(CCNC(=O)c2cc3sc(Cl)cc3n2C)cc1OCC`: the “activity change, negative = cytotoxicity” value is -20.2%.

On to `CN=C(NC)NCc1ccccc1`, for which the “activity change, negative = cytotoxicity” value was 13%. `CCCCCCCCCCCCCCCC(=O)OC[C@H](O)[C@H]1OC(=O)C(O)=C1O`: the “activity change, negative = cytotoxicity” value is 16.9%. Consider `CCN(CC)c1ccc(N=Nc2ccc(S(=O)(=O)N(C)C)cc2)c(S(=O)(=O)NCC[n+]2ccccc2)c1`, for which the “activity change, negative = cytotoxicity” value is -5.15%. As to `COC(=O)CC[C@@H](C)C1CCC2C3CCC4C[C@H](OC(C)=O)CCC4(C)C3C[C@H](O)C21C` (stereo not given in full), the “activity change, negative = cytotoxicity” value was -7.52%.

On to `CC[C@H]1CN(c2nc(N)c(C(N)=O)nc2Cl)CCN1C1CCN(Cc2ccc(Cl)cc2)CC1`, for which the “activity change, negative = cytotoxicity” value was -25.6%. For the compound `CCOC(=O)N1CCC(N2CCC[C@@H](NC(=O)c3ccccc3C)C2)CC1`, the “activity change, negative = cytotoxicity” value was -6.31%. For `Cn1nnnc1SCC1=C(C(=O)O)N2C(=O)[C@@H](NC(=O)[C@H](OC=O)c3ccccc3)[C@H]2SC1`, the “activity change, negative = cytotoxicity” value was 6.2%.

In the case of `CCC(C)c1ccc(NC(=O)Cn2cnc3c2c(=O)n(C)c(=O)n3C)cc1` (stereo not given), the “activity change, negative = cytotoxicity” value was -19.8%. For `CCC(=O)OCC(=O)[C@@]1(OC(=O)CC)[C@@H](C)C[C@H]2[C@@H]3CCC4=CC(=O)C=C[C@]4(C)[C@@]3(Cl)[C@@H](O)C[C@@]21C`, the “activity change, negative = cytotoxicity” value is -15.9%. For `C=CC(=O)Nc1cc(-n2c(=O)ccc3cnc4ccc(-c5ccc(NS(C)(=O)=O)cc5)cc4c32)ccc1C`, the call was inactive. Take `CCC(C)/C=C(C)/C=C/C1=CC2=CC(=O)C3(C)OC(C)(O)C(C(=O)OC)C3C2=CO1` (stereo not given): the “activity change, negative = cytotoxicity” value is 2.48% [at 17.3 µM]. As for `O=C(OCCO)c1ccccc1O`, the “activity change, negative = cytotoxicity” value was 1.17%. For `CN(C)N(C)C(=O)[C@@]1(Cc2ccccc2)CCCN(C(=O)[C@@H](Cc2c[nH]c3ccccc23)NC(=O)C(C)(C)N)C1`, the result was inactive. In the case of `Nc1c(CC(=O)O)cccc1C(=O)c1ccccc1`, the Potency result is “inactive”. For the compound `COC(C)(C)CCn1nc(Nc2c(C)cccc2C)c2cnc(Nc3ccc(OCCN4CCCC4)c(F)c3)nc21`, the Potency was 20.6 µM (active). Still for that read-out and setting: the entry for `CCCCC(=O)O` is “inactive”. As for `CC(C)c1c(O)ccc2c1CC[C@H]1C(C)(C)CCC[C@]21C`, the “activity change, negative = cytotoxicity” value was -18.1%. On the same count and under the same terms, the figure for `COc1c(C(O)CC(C)C)ccc2c1C(=O)OCc1cc(C)cc(O)c1O2` (stereo not given) is -14%. For the compound `O=C(CN1C2=NCCN2c2ccccc21)c1ccc(-c2ccccc2)cc1`, the Potency is 16.4 µM (active). For `CC1(CO)CC2C(O)C3=C(CC(C)(O)C2C1)C(=O)OC3` (stereo not given), the “activity change, negative = cytotoxicity” value is 0.305%. With `CCCCCCCCCCCCCCCC(=O)OC[C@@H](COP(=O)([O-])OCC[N+](C)(C)C)OC(=O)CCCCCCCCCCCCCCC`, the “activity change, negative = cytotoxicity” value was 14.5%.

Consider `CC(=O)O[C@H]1[C@H](O)C[C@@]2(C)C(CC[C@]3(C)C2CC=C2C4CC(C)(C)CC[C@]4(C(=O)O)CC[C@]23C)C1(C)C` (stereo not given in full), for which the “activity change, negative = cytotoxicity” value was -29.1% [at 17.3 µM]. Regarding `O=C(Nc1ccnc(NC(=O)C2CC2)c1)c1c(Cl)cccc1Cl`, the Potency was 8.2 µM (active).

Regarding `Nc1nc(O)c(C2=C3C(=Nc4ccccc43)C(=O)NCC2)[nH]1`, the call was inactive. As for `CC(=O)O[C@@]12CO[C@@H]1C[C@H](O)[C@@]1(C)C(=O)[C@H](O)C3=C(C)[C@@H](OC(=O)[C@H](O)[C@@H](NC(=O)OC(C)(C)C)c4ccccc4)C[C@@](O)([C@@H](OC(=O)c4ccccc4)C12)C3(C)C` (stereo not given in full), the Potency was 0.126 µM (active). Still for that read-out and setting: the figure for `O=C(CCCN1CCC(n2c(=S)[nH]c3ccccc32)CC1)c1ccc(F)cc1` is 9.2 µM (active).

As to `Cc1cc(C)c(S(=O)(=O)n2cc(C)cc2C)c(C)c1`, the “activity change, negative = cytotoxicity” value is 6.81%. With `Cn1c(CO)c(-c2ccccc2)c2cc([N+](=O)[O-])ccc21`, the “activity change, negative = cytotoxicity” value is -15.4%.

The values are drawn from PubChem BioAssay (NCATS).
